From PubChem BioAssay (EPA / NIEHS)
Results filed as inconclusive are left out. Active and inactive are the calls of the source. The calls were made as follows, unless noted: active = hit-call score of the fitted dose curve at least 0.9, where 1 is the maximum; inactive = score below 0.9.

Columns and labels:
[1] = ATG_TCF_b_cat_CIS: Attagene CIS-FACTORIAL HepG2 Assay for human T-Cell-Factor with beta-catenin (TCF/b-cat) (AID 2282965); conditions: HepG2 TCF/beta-catenin cis-reporter transcription, actives raise or lower the signal
How it was run: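 HepG2 cells transiently transfected with multiple cis-promoter-regulated reporter transcription units, so endogenous transcription factor activity is measured. Reporter mRNA read 24 hours after dosing by RT-PCR, fluorescent labelling and capillary electrophoresis; bidirectional fitting against DMSO.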

[2] = ATG_TAL_CIS: Attagene CIS-FACTORIAL HepG2 Assay for human TAL Basal Promoter (AID 2282966); conditions: HepG2 Attagene cis-factorial TAL promoter reporter; actives raise or lower the signal;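 also: background control endpoint measuring basal TAL promoter reporter mRNA not a specific factor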
How it was run: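 HepG2, transient MRTU transfection, 24 h compound exposure; RNA → oligo(dT) RT → PCR → 6-FAM primer extension → HpaI digest → CE fluorescence. Bidirectional curve fit vs DMSO. Background-control readout.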

[3] = ATG_TGFb_CIS: Attagene CIS-FACTORIAL HepG2 Assay for human Transforming Growth Factor (TGF) (AID 2282967); conditions: HepG2 Attagene CIS TGFb reporter, mRNA transcription; actives raise or lower the signal
How it was run: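 Readout: fluorescently labeled reporter cDNA fragments resolved by capillary electrophoresis after RT-PCR. Transfected HepG2 cells dosed for 24 h; endogenous TF activity at TGFB1-linked cis element; gain or loss fitted relative to DMSO.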

[4] = ATG_VDRE_CIS: Attagene CIS-FACTORIAL HepG2 Assay for human Vitamin D Receptor Element (VDRE) (AID 2282968); conditions: HepG2 VDRE cis-reporter transcription, actives raise or lower the signal
How it was run: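 Steps: transfect HepG2 with multiple reporter transcription units; dose chemicals 24 h; isolate RNA; RT-PCR; label with 6-FAM primer extension; HpaI digest; capillary electrophoresis. Curves fitted both directions against DMSO.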

[5] = target: Nuclear receptor subfamily 1 group I member 3 (Homo sapiens) (UniProt Q14994); test: ATG_CAR_TRANS: Attagene TRANS-FACTORIAL HepG2 Assay for human Constitutive Androstane Receptor (CAR) (AID 2282969; active = hit-call score of the fitted dose curve at least 0.9, where 1 is the maximum;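 also: activators raise reporter mRNA above DMSO so AC50 marks induction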); conditions: HepG2 Attagene TRANS-FACTORIAL CAR reporter
How it was run: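 Steps: transient transfection of HepG2 with multiple GAL4-UAS reporter units; 24 h compound incubation; RNA isolation, RT-PCR, 6-FAM primer extension, HpaI digest; capillary electrophoresis. Gain-of-signal relative to DMSO negative control.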

[6] = target: Estrogen receptor (Homo sapiens) (UniProt P03372); test: ATG_ERa_TRANS: Attagene TRANS-FACTORIAL HepG2 Assay for human Estrogen Receptor alpha (ERa) (AID 2282970; active = hit-call score of the fitted dose curve at least 0.9, where 1 is the maximum); conditions: HepG2 Attagene TRANS ERa GAL4 reporter, mRNA
How it was run: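 Reporter mRNA induction after 24 hours, detected by fluorescent RT-PCR and capillary electrophoresis, gives the read-out. Cells are HepG2 transiently transfected with GAL4-UAS reporter transcription units responding to chimeric NR-Gal4. Activity is taken as gain of signal over DMSO baseline.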

[7] = target: X-box-binding protein 1 (Homo sapiens) (UniProt P17861); test: ATG_Xbp1_CIS: Attagene CIS-FACTORIAL HepG2 Assay for human X-box Binding Protein 1 (XBP1) (AID 2282972); conditions: HepG2 XBP1 cis-element reporter, Attagene multiplex; actives raise or lower the signal
How it was run: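 Changes in reporter transcript abundance, read by RT-PCR and capillary electrophoresis, reflect endogenous transcription factor activity. Transfected HepG2 cells received compound for 24 hours; DMSO defined baseline for bidirectional analysis.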

[8] = ATG_M_19_TRANS: Attagene TRANS-FACTORIAL HepG2 Assay for M19 Transcription Factor (Internal Marker) (AID 2282974; active = hit-call score of the fitted dose curve at least 0.9, where 1 is the maximum); conditions: HepG2 Attagene TRANS-FACTORIAL M19 internal marker reporter
How it was run: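 Measured here: internal-marker reporter transcript from HepG2 cells transfected with MRTUs, harvested at 24 h. cDNA PCR products were 6-FAM labelled by primer extension, cut with HpaI for 2 h at 37 C, and resolved by CE.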

[9] = ATG_GAL4_TRANS: Attagene TRANS-FACTORIAL HepG2 Assay for GAL4 (Internal Marker) (AID 2282976; active = hit-call score of the fitted dose curve at least 0.9, where 1 is the maximum); conditions: HepG2 Attagene TRANS GAL4 internal marker reporter
How it was run: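 RT-PCR/capillary electrophoresis readout of reporter mRNA. HepG2, transient MRTU transfection (GAL4-UAS reporters), 24 h compound exposure. Background-control endpoint, positive direction vs DMSO baseline.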

[10] = target: Steroid hormone receptor ERR1 (Homo sapiens) (UniProt P11474); test: ATG_ERRa_TRANS: Attagene TRANS-FACTORIAL HepG2 Assay for human Estrogen-Related Receptor alpha (ERRa) (AID 2282971; active = hit-call score of the fitted dose curve at least 0.9, where 1 is the maximum); conditions: HepG2 Attagene TRANS reporter, ERRa transactivation
How it was run: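 Transfected HepG2, 24 h dosing, ERRa-Gal4 chimera driving GAL4-UAS reporter. Readout: reporter mRNA via RT-PCR plus capillary electrophoresis (fluorescence). Positive direction vs DMSO control.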

Chain of X-box-binding protein 1 (Homo sapiens) (P17861 whole entry, looked up): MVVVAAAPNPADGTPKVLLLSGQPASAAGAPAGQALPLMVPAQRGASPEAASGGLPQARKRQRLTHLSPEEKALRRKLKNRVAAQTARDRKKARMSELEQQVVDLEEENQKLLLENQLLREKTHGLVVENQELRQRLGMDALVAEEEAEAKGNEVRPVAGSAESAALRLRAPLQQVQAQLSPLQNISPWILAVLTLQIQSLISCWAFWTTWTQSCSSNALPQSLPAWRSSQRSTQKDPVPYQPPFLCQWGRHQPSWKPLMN
Chain of Estrogen receptor (Homo sapiens) (P03372 whole entry, looked up, the tested form may be a part): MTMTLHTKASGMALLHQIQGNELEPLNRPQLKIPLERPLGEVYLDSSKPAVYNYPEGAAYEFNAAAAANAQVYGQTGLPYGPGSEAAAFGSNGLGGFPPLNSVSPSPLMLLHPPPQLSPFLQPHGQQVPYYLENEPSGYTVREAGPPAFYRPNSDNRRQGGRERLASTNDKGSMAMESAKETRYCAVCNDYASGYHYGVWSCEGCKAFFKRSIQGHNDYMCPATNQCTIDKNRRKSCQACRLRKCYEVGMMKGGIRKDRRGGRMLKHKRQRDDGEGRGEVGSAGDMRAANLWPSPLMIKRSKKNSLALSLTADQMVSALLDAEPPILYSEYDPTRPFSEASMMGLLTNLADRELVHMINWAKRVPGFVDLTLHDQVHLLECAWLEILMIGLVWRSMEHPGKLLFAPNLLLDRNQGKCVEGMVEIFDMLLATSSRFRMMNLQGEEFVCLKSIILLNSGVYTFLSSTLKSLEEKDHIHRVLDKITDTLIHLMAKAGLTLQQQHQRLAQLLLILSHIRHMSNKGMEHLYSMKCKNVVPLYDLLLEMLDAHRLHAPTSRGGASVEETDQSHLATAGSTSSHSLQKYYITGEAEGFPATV
Chain of Nuclear receptor subfamily 1 group I member 3 (Homo sapiens) (Q14994 whole entry, looked up, the tested form may be a part): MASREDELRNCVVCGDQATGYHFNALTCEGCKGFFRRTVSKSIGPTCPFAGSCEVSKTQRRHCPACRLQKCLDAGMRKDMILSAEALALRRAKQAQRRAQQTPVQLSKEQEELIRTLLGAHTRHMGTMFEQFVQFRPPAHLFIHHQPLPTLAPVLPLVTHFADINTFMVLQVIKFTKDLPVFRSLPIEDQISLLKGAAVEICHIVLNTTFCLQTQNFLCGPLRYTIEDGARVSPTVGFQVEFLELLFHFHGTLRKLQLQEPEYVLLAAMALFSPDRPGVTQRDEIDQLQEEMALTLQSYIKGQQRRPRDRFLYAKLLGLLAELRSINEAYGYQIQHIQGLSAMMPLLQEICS
Chain of Steroid hormone receptor ERR1 (Homo sapiens) (P11474 whole entry, looked up, the tested form may be a part): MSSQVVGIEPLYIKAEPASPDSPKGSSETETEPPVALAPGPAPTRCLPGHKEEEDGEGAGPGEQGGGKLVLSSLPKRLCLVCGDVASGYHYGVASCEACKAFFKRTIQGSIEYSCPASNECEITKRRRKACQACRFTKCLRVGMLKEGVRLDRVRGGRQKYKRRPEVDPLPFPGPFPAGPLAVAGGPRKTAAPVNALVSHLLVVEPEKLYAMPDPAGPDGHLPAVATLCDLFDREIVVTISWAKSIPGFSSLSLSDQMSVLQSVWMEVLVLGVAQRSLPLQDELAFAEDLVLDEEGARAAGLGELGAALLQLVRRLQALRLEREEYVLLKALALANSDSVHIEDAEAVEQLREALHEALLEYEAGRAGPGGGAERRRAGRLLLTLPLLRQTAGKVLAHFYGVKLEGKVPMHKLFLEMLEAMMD

| SMILES | AC50 [1] | outcome [2] | outcome [3] | AC50 [4] | outcome [5] | AC50 [6] | AC50 [7] | outcome [1] | outcome [4] | outcome [6] | outcome [7] | outcome [8] | outcome [9] | outcome [10] |
| --- | --- | --- | --- | --- | --- | --- | --- | --- | --- | --- | --- | --- | --- | --- |
| c1ccc(Nc2cccc3ccccc23)cc1 | 50.8 µM (active) | inactive | inactive | 10.3 µM (active) | inactive | 2.75 µM (active) | 53.5 µM (active) | – | – | – | – | – | – | – |
| CC(=O)OCC=C(C)C | – | inactive | inactive | – | inactive | – | – | inactive | inactive | inactive | inactive | inactive | – | – |
| N#Cc1ccc(C2CCCc3cncn32)cc1 (stereo not given) | – | inactive | inactive | – | inactive | 25.8 µM (active) | – | inactive | inactive | – | inactive | inactive | inactive | – |
| CC(C)c1cccc(C(C)C)c1N | – | inactive | inactive | – | inactive | – | – | inactive | inactive | inactive | inactive | inactive | – | – |
| CC(=O)CCC1=C(C)CCCC1(C)C | – | inactive | inactive | – | inactive | 13 µM (active) | – | inactive | inactive | – | inactive | – | – | – |
| CCCCC(=O)O | – | inactive | inactive | – | inactive | – | – | inactive | inactive | inactive | inactive | inactive | – | – |
| O=c1c(O)c(-c2ccc(O)cc2O)oc2cc(O)cc(O)c12 | – | inactive | inactive | – | inactive | 59.4 µM (active) | – | inactive | inactive | – | inactive | inactive | – | – |
| CCCCCCCO | – | inactive | inactive | – | inactive | 67.1 µM (active) | – | inactive | inactive | – | inactive | inactive | – | – |
| C=Cc1cccc(C)c1 | – | inactive | inactive | – | inactive | – | – | inactive | inactive | inactive | inactive | inactive | – | – |
| Oc1ccc(-c2ccccc2)c(Cl)c1 | – | inactive | inactive | 33.4 µM (active) | inactive | 9.14 µM (active) | 33.4 µM (active) | inactive | – | – | – | – | – | – |
| COC(Cc1ccccc1)OC | – | inactive | inactive | – | inactive | – | – | inactive | inactive | inactive | inactive | – | – | – |
| C=CC(=O)OCCCCCCOC(=O)C=C | – | inactive | inactive | 25.6 µM (active) | inactive | – | 26.6 µM (active) | inactive | – | inactive | – | inactive | – | inactive |
| CCCC(CC)c1ccccc1 (stereo not given) | – | inactive | inactive | – | inactive | 55.3 µM (active) | – | inactive | inactive | – | inactive | inactive | – | – |
| O=C(OCCc1ccccc1)c1ccccc1 | – | inactive | inactive | – | inactive | – | – | inactive | inactive | inactive | inactive | inactive | – | – |
